According to PubChem BioAssay AID1159580 (chemical genetic matrix, 2015):
In all, about 5,500 compounds went through this assay and about 2,000 (36%) were called active. Not shown: some 18% with an inconclusive outcome. No stated cut-off is given here; in the data, active means normalized growth mostly below about 0.91 (no sharp cut-off); inconclusive means no clear call, values can overlap the other calls; inactive means mostly above about 0.92. The list shows a part of the results.

Assay: chemical genetic growth profiling, strain panel (AID 1159580);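 further: tested at 20 µM; growth read once vehicle control cultures reached saturation at 30 °C; 1 = growth at the plate median or of vehicle wells; lower values mean less growth of the strain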
Details: growth OD

Measured: normalized growth

OC(CCN1CCCC1)(c1ccccc1)C1CCCCC1 (centres undefined)
inactive: S. cerevisiae deletion strains, locus YJR043C, strain POL32, active compounds read low 1.01 | S. cerevisiae deletion strains, locus YJR066W, strain TOR1, active compounds read low 0.973 | S. cerevisiae deletion strains, locus YKL009W, strain mrt4, active compounds read low 0.977 | S. cerevisiae deletion strains, locus YKL068W, active compounds read low 0.985 | S. cerevisiae deletion strains, locus YKL085W, strain MDH1 (second series), active compounds read low 0.977 | S. cerevisiae deletion strains, locus YKL085W, strain MDH1, active compounds read low 0.977 | S. cerevisiae deletion strains, locus YKL160W, strain elf1, active compounds read low 0.975 | S. cerevisiae deletion strains, locus YKL190W, strain CNB1, active compounds read low 0.996 | S. cerevisiae deletion strains, locus YKR001C, strain vps1, active compounds read low 0.985 | S. cerevisiae deletion strains, locus YKR026C, strain gcn3, active compounds read low 0.986 | S. cerevisiae deletion strains, locus YKR091W, strain srl3, active compounds read low 0.992 | S. cerevisiae deletion strains, locus YLL001W, strain dnm1, active compounds read low 0.956 | S. cerevisiae deletion strains, locus YLL026W, active compounds read low 0.974 | S. cerevisiae deletion strains, locus YLL041C, strain sdh2, active compounds read low 0.988 | S. cerevisiae deletion strains, locus YLR027C, strain aat2, active compounds read low 0.969 | S. cerevisiae deletion strains, locus YLR039C, strain RIC1, active compounds read low 1.05 | S. cerevisiae deletion strains, locus YLR058C, strain SHM2, active compounds read low 0.994 | S. cerevisiae deletion strains, locus YLR102C, strain apc9, active compounds read low 0.972 | S. cerevisiae deletion strains, locus YLR113W, strain HOG1, active compounds read low 1 | S. cerevisiae deletion strains, locus YLR221C, strain rsa3, active compounds read low 0.995 | S. cerevisiae deletion strains, locus YLR258W, strain gsy2, active compounds read low 1 | S. cerevisiae deletion strains, locus YLR262C, strain YPT6 (second series), active compounds read low 0.998 | S. cerevisiae deletion strains, locus YLR262C, strain YPT6, active compounds read low 1.07 | S. cerevisiae deletion strains, locus YLR268W, strain sec22, active compounds read low 0.946 | S. cerevisiae deletion strains, locus YLR320W, strain mms22, active compounds read low 0.968 | S. cerevisiae deletion strains, locus YLR330W, strain CHS5, active compounds read low 0.992 | S. cerevisiae deletion strains, locus YLR342W, strain FKS1 (second series), active compounds read low 0.992 | S. cerevisiae deletion strains, locus YLR342W, strain FKS1, active compounds read low 0.963 | S. cerevisiae deletion strains, locus YLR357W, strain rsc2, active compounds read low 0.973 | S. cerevisiae deletion strains, locus YLR370C, strain arc18, active compounds read low 0.972 | S. cerevisiae deletion strains, locus YLR371W, strain rom2, active compounds read low 0.958 | S. cerevisiae deletion strains, locus YLR384C, strain iki3, active compounds read low 0.969 | S. cerevisiae deletion strains, locus YLR418C, strain cdc73, active compounds read low 0.957 | S. cerevisiae deletion strains, locus YML016C, strain PPZ1, active compounds read low 0.991 | S. cerevisiae deletion strains, locus YML032C, strain rad52, active compounds read low 0.97 | S. cerevisiae deletion strains, locus YML120C, strain ndi1, active compounds read low 0.972 | S. cerevisiae deletion strains, locus YML124C, strain tub3, active compounds read low 0.983 | S. cerevisiae deletion strains, locus YMR058W, strain fet3, active compounds read low 0.981 | S. cerevisiae deletion strains, locus YMR078C, strain ctf18, active compounds read low 0.966 | S. cerevisiae deletion strains, locus YMR125W, strain sto1, active compounds read low 1 | S. cerevisiae deletion strains, locus YMR129W, active compounds read low 0.99 | S. cerevisiae deletion strains, locus YMR205C, strain PFK2, active compounds read low 0.985 | S. cerevisiae deletion strains, locus YMR223W, strain ubp8, active compounds read low 0.999 | S. cerevisiae deletion strains, locus YMR231W, strain pep5, active compounds read low 1 | S. cerevisiae deletion strains, locus YMR263W, strain SAP30, active compounds read low 1 | S. cerevisiae deletion strains, locus YMR307W, strain GAS1, active compounds read low 0.991 | S. cerevisiae deletion strains, locus YNL067W, strain RPL9B, active compounds read low 0.998 | S. cerevisiae deletion strains, locus YNL071W, strain lat1, active compounds read low 1.01 | S. cerevisiae deletion strains, locus YNL128W, strain TEP1, active compounds read low 0.982 | S. cerevisiae deletion strains, locus YNL183C, strain NPR1, active compounds read low 0.989 | S. cerevisiae deletion strains, locus YNL209W, strain ssb2, active compounds read low 0.993 | S. cerevisiae deletion strains, locus YNL233W, strain BNI4, active compounds read low 1.01 | S. cerevisiae deletion strains, locus YNL248C, strain rpa49, active compounds read low 1.01 | S. cerevisiae deletion strains, locus YNL250W, strain rad50, active compounds read low 0.967 | S. cerevisiae deletion strains, locus YNL271C, strain bni1, active compounds read low 0.987 | S. cerevisiae deletion strains, locus YNL298W, strain CLA4, active compounds read low 0.97 | S. cerevisiae deletion strains, locus YNL307C, strain MCK1, active compounds read low 0.976 | S. cerevisiae deletion strains, locus YNL322C, strain KRE1 (second series), active compounds read low 0.981 | S. cerevisiae deletion strains, locus YNR049C, strain mso1, active compounds read low 0.998 | S. cerevisiae deletion strains, locus YNR052C, strain pop2, active compounds read low 0.98 | S. cerevisiae deletion strains, locus YOL006C, strain TOP1, active compounds read low 1.02 | S. cerevisiae deletion strains, locus YOL012C, strain htz1 0.758 | S. cerevisiae deletion strains, locus YOL147C, strain pex11, active compounds read low 0.975 | S. cerevisiae deletion strains, locus YOR001W, strain rrp6, active compounds read low 0.965 | S. cerevisiae deletion strains, locus YOR061W, strain CKA2, active compounds read low 0.987 | S. cerevisiae deletion strains, locus YOR069W, strain VPS5, active compounds read low 0.989 | S. cerevisiae deletion strains, locus YOR070C, strain gyp1, active compounds read low 1 | S. cerevisiae deletion strains, locus YOR080W, strain dia2, active compounds read low 0.983 | S. cerevisiae deletion strains, locus YOR083W, strain WHI5, active compounds read low 0.956 | S. cerevisiae deletion strains, locus YOR106W, strain vam3, active compounds read low 0.979 | S. cerevisiae deletion strains, locus YOR136W, strain idh2, active compounds read low 0.982 | S. cerevisiae deletion strains, locus YOR144C, strain elg1, active compounds read low 0.979 | S. cerevisiae deletion strains, locus YOR184W, strain ser1, active compounds read low 0.985 | S. cerevisiae deletion strains, locus YOR231W, strain MKK1, active compounds read low 0.963 | S. cerevisiae deletion strains, locus YOR265W, strain rbl2, active compounds read low 0.988 | S. cerevisiae deletion strains, locus YOR270C, strain vph1, active compounds read low 0.965 | S. cerevisiae deletion strains, locus YOR290C, strain snf2, active compounds read low 1.01 | S. cerevisiae deletion strains, locus YOR316C, strain cot1, active compounds read low 0.97 | S. cerevisiae deletion strains, locus YPL051W, strain arl3, active compounds read low 0.987 | S. cerevisiae deletion strains, locus YPL078C, strain atp4, active compounds read low 0.945 | S. cerevisiae deletion strains, locus YPL106C, strain sse1, active compounds read low 1 | S. cerevisiae deletion strains, locus YPL240C, strain hsp82, active compounds read low 0.978 | S. cerevisiae deletion strains, locus YPL256C, strain CLN2, active compounds read low 1.02 | S. cerevisiae deletion strains, locus YPR119W, strain clb2, active compounds read low 0.981 | S. cerevisiae deletion strains, locus YPR141C, strain kar3, active compounds read low 0.978 | S. cerevisiae deletion strains, locus YPR163C, strain tif3, active compounds read low 0.974 | S. cerevisiae deletion strains, locus YPR167C, strain met16, active compounds read low 0.978 | S. cerevisiae deletion strains, strain wtn01, active compounds read low 0.964 | S. cerevisiae strains, strain wild type, active compounds read low 0.996
